FMDV inh = blocks foot and mouth disease virus; Potency, µM (doses to about 57.9 µM), inactives show at the highest dose activity change, negative = inhibition, actives largely listed as inhibitors; 410,000 tested, 1.2% active; FMDV antiviral cell-based qHTS; calls by dose curve; tested in HEK293T cells; also: read-out not given here; potency is read from the fitted curve at half-maximal effect; nearly all actives have a fitted effect of over 45% in size
HCMV inh = human cytomegalovirus inhibition | AID 1259415 | activity change, negative = inhibition, % at 57.5 µM | 410,000 tested, 4.5% active | HFF cells, HCMV-luciferase reporter, 72 h; hits give low values; in the data active = activity change below about -60%; inconclusive = no clear call, values can overlap the other calls; inactive = above about -39%
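After 16 h attachment at 37C, HFF cells received test compound and HCMV-luciferase (1 PFU/cell); reporter luminescence read 72 h later, data normalized against buffer-only and known inhibitor Salinomycin.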
Marburg entry inh = inhibitors of Marburg virus binding or cell entry; 300,000 tested, 1.8% active; AID 540276; Potency, µM (series often up to 37.8 µM), without a hit: at the highest dose activity change, negative = inhibition, hits mostly inhibitors; Marburg virus pseudotyped entry inhibition, cell reporter; calls by dose curve; tested in HEK293 cells; also: potency is read from the fitted curve at half-maximal effect
Lassa entry inh = Lassa virus entry inhibition. Lassa virus pseudotype entry inhibition, cell reporter. Potency, µM (highest dose often 37.9 µM), inactives show top-dose activity change, negative = inhibition, most hits filed as inhibitors. 300,000 tested, 1.2% active. AID 540256; calls by dose curve; tested in HEK293 cells; also: potency is read from the fitted curve at half-maximal effect; nearly all actives have a fitted effect of over 50% in size
Starred values were filed as active, the others as inactive; [ ] = another dose, or the depositor's remark. Hits are enriched below; roughly 6.2% of the tested compounds scored in any of these assays. % is scaled to controls: 0 for no effect and ±100 for the full control effect.

For Cc1nc2ccc(NS(=O)(=O)c3ccc(C)c(C)c3)cc2s1 the results were FMDV inh -1%, HCMV inh -88*, Marburg entry inh inconclusive and Lassa entry inh -12%.
`COc1ccc(C(=O)N2CCc3ccc(NC(=O)c4ccccn4)cc3C2)cc1F` gave FMDV inh inconclusive and HCMV inh -89*.
Cc1ccc(S(=O)(=O)/N=C2\C=C(NS(=O)(=O)c3ccccc3)C(=O)c3ccccc32)c(C)c1 was read as FMDV inh 34%, HCMV inh -91*, Marburg entry inh 0%[46.1 µM] and Lassa entry inh -15%.
`COc1ccc(NC2CCCN(C(=O)c3cc(C)nc4cc(F)ccc34)C2)cc1` (centres undefined) gave FMDV inh -8% and HCMV inh -3.
For COc1ccc(CCNC(=O)c2ccc3nc(N4CCOCC4)sc3c2)cc1OC the results were FMDV inh -19% and HCMV inh 34.
CC1(C)COC2(OC1)C(=O)Nc1ccccc12 was read as FMDV inh 3%, HCMV inh 30, Marburg entry inh -4%[14.2 µM] and Lassa entry inh 1%.
Cc1ccc(/C=N/Nc2nc(C(C)(C)C)cs2)o1 was read as FMDV inh 13%, HCMV inh 0, Marburg entry inh -19% and Lassa entry inh 0%.
Nc1nc(Cl)cc(Sc2ccc3ccccc3c2)n1 was read as FMDV inh -16%, HCMV inh 13, Marburg entry inh -25% and Lassa entry inh 10µM*.
Screening C[C@H](CO)N1C[C@H](C)[C@H](CN(C)S(=O)(=O)c2cccs2)Oc2ccc(NC(=O)Nc3ccc4c(c3)OCO4)cc2CC1=O returned FMDV inh -25% and HCMV inh -69*.
For Cn1c2ccccc2c(=O)c2c(=O)n(C3CCCCC3)c(-c3ccco3)nc21 the results were FMDV inh -28%, HCMV inh -63*, Marburg entry inh inconclusive and Lassa entry inh 4%.
`Cc1cc(C2=NNC(=Nc3ccccc3)SC2)c(C)n1C` gave FMDV inh 41% and HCMV inh 31.
O=C(CN1CCN(Cc2ccc(Cl)cc2)CC1)N/N=C/c1ccncc1 was read as FMDV inh 0%, HCMV inh 2, Marburg entry inh 2% and Lassa entry inh -13%.
COc1ccc(NC(=O)Nc2cccc([N+](=O)[O-])c2)cc1Cl was read as FMDV inh inconclusive, HCMV inh -100*, Marburg entry inh inconclusive and Lassa entry inh -15%.
Cc1cccc(C(=O)NC2CC3CCCC(C2)N3S(=O)(=O)c2ccccc2)c1 (centres undefined) was read as HCMV inh -31, Marburg entry inh inconclusive and Lassa entry inh 13µM*.
For Cc1cc(C)c2nc(Cl)c(CN(Cc3ccco3)C(=O)Nc3ccccc3C)cc2c1 the results were HCMV inh -63*, Marburg entry inh inconclusive and Lassa entry inh inconclusive.
Cc1ccc(CC(=O)Nc2ccc(Cl)cn2)cc1 was read as FMDV inh 50% and HCMV inh -40.
COC(=O)[C@@]12C[C@@H](CC(=O)NCCC(C)C)C(=O)N(Cc3ccco3)C1=CCC(C)(C)C2 was read as FMDV inh 18% and HCMV inh -10.
O=C(c1ccco1)N1CCN(c2cc(N3CCOCC3)c(F)cc2[N+](=O)[O-])CC1 was read as FMDV inh -13%, HCMV inh -103*, Marburg entry inh -14%[46.1 µM] and Lassa entry inh inconclusive.
For C=CCn1c(COc2ccc(F)cc2)nnc1SCC(=O)N1CC(=O)Nc2ccccc21 the results were FMDV inh -13%, HCMV inh -11, Marburg entry inh 8% and Lassa entry inh 15%.
COc1ccc(-n2c(SCC(=O)Nc3ccc4c(c3)OCO4)nc3c(c2=O)SCC3)cc1 was read as FMDV inh 0%, HCMV inh -6 and Marburg entry inh -2%.
Screening CC(=O)Nc1ccc(Nc2nc(C(F)(F)F)nc3c2nnn3Cc2ccccc2Cl)cc1 returned FMDV inh inconclusive, HCMV inh -72*, Marburg entry inh -28%[46.1 µM] and Lassa entry inh -5%[46.1 µM].
Nc1c(-c2cccc(Cl)c2)cnn1-c1cccc(C(F)(F)F)c1 was read as FMDV inh -25%, HCMV inh -18, Marburg entry inh 19% and Lassa entry inh 7%.
Screening CN(c1ccccc1)S(=O)(=O)c1ccc(C(=O)Nc2cccc(S(=O)(=O)N3CCOCC3)c2)cc1 returned FMDV inh inconclusive and HCMV inh -95*.
Screening O=C(C(Cl)Cl)N1c2ccccc2OCC1c1ccccc1 (centres undefined) returned FMDV inh inconclusive, HCMV inh -61*, Marburg entry inh -21% and Lassa entry inh -1%.
For OCCCNc1cc(-c2ccnc(Nc3cccc(Cl)c3)n2)ccn1 the results were FMDV inh inconclusive and HCMV inh -97*.
For Nc1c(S(=O)(=O)c2cccs2)c2nc3ccccc3nc2n1/N=C/c1cccc(O)c1 the results were FMDV inh 40µM*, HCMV inh -103*, Marburg entry inh inconclusive and Lassa entry inh inconclusive.
Screening O=C(Nc1cccc(-c2cnc3ccccc3n2)c1)c1cccc(NC(=O)c2ccco2)c1 returned FMDV inh inconclusive, HCMV inh 133, Marburg entry inh 12µM* and Lassa entry inh inconclusive.
Screening COCCN1Cc2cc(C(=O)OC)c3c(c2C1=O)c1cc(OC)ccc1n3S(=O)(=O)c1ccc(C)cc1 returned HCMV inh -32.
For COc1ccc(CNC(=O)Cn2nc(C(F)(F)F)c(Br)c2C)cc1 the results were FMDV inh -15% and HCMV inh -6.
O=C(CSc1nnc(NC(=O)C2CC2)s1)Nc1ccccc1Cl was read as FMDV inh 21%, HCMV inh -63* and Marburg entry inh inconclusive.
`COc1ccc(NC(=O)CSc2nc3nc(C)c(Cc4ccccc4)c(C)n3n2)cc1OC` gave FMDV inh -23%, HCMV inh -66* and Lassa entry inh -5%[46.1 µM].
For C=CCn1c(N)c(C(=O)Nc2ccccc2OC)sc1=S the results were FMDV inh 32%, HCMV inh 46, Marburg entry inh 15% and Lassa entry inh -4%.
`C[C@@H](N)[C@@H](O)c1ccc(O)c(O)c1` gave Marburg entry inh 13µM* and Lassa entry inh inconclusive.
`O=C(Cc1ccccc1)NCc1n[nH]c(=S)n1-c1ccccc1` gave FMDV inh -8%, HCMV inh 6, Marburg entry inh 18%[46.1 µM] and Lassa entry inh 1%.
Screening COc1ccc2c(c1)C(=O)C(=O)N2CC1COc2ccccc2O1 (centres undefined) returned FMDV inh -19% and HCMV inh -82*.
Screening O=C(Nc1nc(-c2ccc(Cl)s2)cs1)c1ccncc1 returned HCMV inh -77*, Marburg entry inh inconclusive and Lassa entry inh -21%.

Assay outcomes (PubChem BioAssay)
